Measurements published in PubChem BioAssay (NCATS).
Results filed as inconclusive are left out. Calls of active or inactive are those of the source. The call rests on the fitted dose curve; in most records, active means well fitted inhibition curve with a large enough effect; inconclusive means small, poorly fitted or top-dose-only effect; inactive means flat fitted curve, though single readings scatter.

System: KB-3-1
Assay: Cytotoxic Profiling of Annotated Libraries Using Quantitative High-Throughput Screening (AID 1296008); further: nearly all actives have a fitted effect of over 60% in size
Conditions: Five cell lines viability, CellTiter-Glo ATP luminescence, 48-72 h; max response: active compounds read low
Method in brief: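 Cytotoxicity was measured as CellTiter-Glo ATP luminescence, read after 10 min at room temperature. Compound treatment of the cells lasted 48 or 72 hr at 37 degrees Celsius in a qHTS format.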
On the % scale 0 is the no-effect control and ±100 the full control effect.

Row | SMILES | max response
1 | CC[C@H]1NC(=O)[C@@H](NC(=O)c2ncccc2O)[C@@H](C)OC(=O)[C@H](c2ccccc2)NC(=O)[C@@H]2CC(=O)CCN2C(=O)[C@H](Cc2ccccc2)N(C)C(=O)[C@@H]2CCCN2C1=O | 2% (inactive)
2 | [O]=[Bi][O]C(=O)[O][Bi]=[O] | -15.6% (inactive)
3 | OC[C@H]1O[C@@H]2O[C@H]3[C@H](O)[C@@H](O)[C@@H](O[C@H]4[C@H](O)[C@@H](O)[C@@H](O[C@H]5[C@H](O)[C@@H](O)[C@@H](O[C@H]6[C@H](O)[C@@H](O)[C@@H](O[C@H]7[C@H](O)[C@@H](O)[C@@H](O[C@H]1[C@H](O)[C@H]2O)O[C@@H]7CO)O[C@@H]6CO)O[C@@H]5CO)O[C@@H]4CO)O[C@@H]3CO | 3.87% (inactive)
4 | O=C(CO)[C@@H](O)[C@H](O)[C@@H](O)C(=O)O | -10% (inactive)
5 | COc1ccc(C(=O)c2ccc(C)cc2)c(O)c1 | 4.04% (inactive)
6 | C=CC[N+]1([C@H]2C[C@H]3[C@@H]4CC[C@H]5C[C@H](O)[C@@H](N6CCOCC6)C[C@]5(C)[C@H]4CC[C@]3(C)[C@H]2OC(C)=O)CCCC1 | 7.82% (inactive)
7 | CC(C)(C)NCC(O)c1ccc(O)c(CO)n1 (centres undefined) | -3.71% (inactive)
8 | Cn1c(O)c(N=NC(N)=S)c2ccccc21 | 8.19% (inactive)
9 | C=C1CC[C@H](O)CC1=C/C=C1\CCC[C@]2(C)[C@@H]([C@H](C)CCCC(C)(C)O)CC[C@@H]12 | 5.57% (inactive)
10 | Cc1cccc(C)c1NC(=O)C1CCCCN1C (centres undefined) | -1.09% (inactive)
11 | CCCCCCCCCc1ccc(OCCOCCO)cc1 | -16.4% (inactive)
12 | O=C1/C(=C\c2cccs2)CCC/C1=C\c1cccs1 | 8.4% (inactive)
13 | CC(C)(CO)[C@@H](O)C(=O)NCCCC(=O)O | -10.7% (inactive)
14 | O=c1n(CC2CO2)c(=O)n(CC2CO2)c(=O)n1CC1CO1 (centres undefined) | 23% (inactive)
